A number with no mark means an inactive call.

Among the data in PubChem BioAssay are z-score values, retold here.

This assay can be described thus: splicing luciferase reporter signal modulators, primary screen, spliceosome inhibition project, cell-based, HEK293, splice +/- reporter (AID 1101).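 Further: HEK293 cells carrying a splicing-competent luciferase reporter gene; test concentration not given here.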 The following applies: luminescence, 24 h, higher = more signal, called active from +8 up or from −8 down.
On to `C=C1C(=O)C=C2CN(C(=O)c3ccccc3)[C@@](Cc3ccc(OC)cc3)(C(=O)OC)[C@@H]12`, for which the z-score was -2.15.
In the case of `COC(=O)[C@@]1(Cc2ccc(F)cc2)[C@H]2c3cc(C(=O)N(C)C)n(C)c3C[C@H]2CN1C(=O)c1ccccc1`, the z-score was -0.84.
On to `COCCCNC(=O)[C@@]1(CCS(=O)(=O)c2ccccc2)COC(c2ccc(OCCCO)cc2)=N1`, for which the z-score is 0.0749.
Turning to `CO[C@H]1O[C@H](CO)[C@@H](OC(=O)Nc2ccc3c(c2)OCO3)[C@H](OC(=O)Nc2ccccc2-c2ccccc2)[C@H]1OC(=O)Nc1ccccc1-c1ccccc1`, the z-score was 0.617.
Turning to `NC(=O)N1C(=O)C2C(C1=O)C1C=C(CCCO)C2C(C2CC2)N1Cc1sc2ccccc2c1Cl` (stereo not given), the z-score was 1.01.
In the case of `C=CC[C@@]1(C(=O)OC)N=C(c2ccc(OCCCO)cc2)O[C@@H]1c1ccccc1N=[N+]=[N-]`, the z-score is -1.61.
On to `C=CCC(OC(C)=O)[C@@H]1[C@@H](N(Cc2ccc(-c3ccccc3)cc2)C(=O)c2cccc3ccccc23)c2cc(OCCCO)ccc2N1C(=O)Cc1ccc(OC)cc1` (stereo not given in full), for which the z-score was -0.149.
The result for `CCOc1cc(C(O)C2C=CC3C(=O)N(c4ccccc4)C(=O)C3N2Nc2ccccc2F)ccc1O` (stereo not given) reads 0.101.
The figure for `C=CCC(OC(C)=O)[C@@H]1[C@@H](N(Cc2cc3ccccc3o2)C(=O)c2cccc3ccccc23)c2cc(OCCCO)ccc2N1C(=O)c1ccc2ccccc2n1` (stereo not given in full) is -0.73; for `COc1ccc(C(O)C2C=CC3C(=O)N(C)C(=O)C3N2N(c2ccccc2)c2ccccc2)cc1` (stereo not given) it is 1.09.
